An excerpt weighted towards active compounds, which were near 4.3% of everything screened.
ADAM17 inh: ADAM17 inhibitors, primary screen, biochemical, QFRET. inhibition, % at 6.95 µM. actives 0.83% (n = 370,000). recombinant ADAM17, EDANS/DABCYL FRET peptide cleavage;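 active = inhibition above the mean of compounds lying between control limits plus 3 SD, set per campaign, cut at about 8.5% in these data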;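 note: 0% = DMSO-only wells as the low control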
Target sequence (P78536 215-824 limits assumed): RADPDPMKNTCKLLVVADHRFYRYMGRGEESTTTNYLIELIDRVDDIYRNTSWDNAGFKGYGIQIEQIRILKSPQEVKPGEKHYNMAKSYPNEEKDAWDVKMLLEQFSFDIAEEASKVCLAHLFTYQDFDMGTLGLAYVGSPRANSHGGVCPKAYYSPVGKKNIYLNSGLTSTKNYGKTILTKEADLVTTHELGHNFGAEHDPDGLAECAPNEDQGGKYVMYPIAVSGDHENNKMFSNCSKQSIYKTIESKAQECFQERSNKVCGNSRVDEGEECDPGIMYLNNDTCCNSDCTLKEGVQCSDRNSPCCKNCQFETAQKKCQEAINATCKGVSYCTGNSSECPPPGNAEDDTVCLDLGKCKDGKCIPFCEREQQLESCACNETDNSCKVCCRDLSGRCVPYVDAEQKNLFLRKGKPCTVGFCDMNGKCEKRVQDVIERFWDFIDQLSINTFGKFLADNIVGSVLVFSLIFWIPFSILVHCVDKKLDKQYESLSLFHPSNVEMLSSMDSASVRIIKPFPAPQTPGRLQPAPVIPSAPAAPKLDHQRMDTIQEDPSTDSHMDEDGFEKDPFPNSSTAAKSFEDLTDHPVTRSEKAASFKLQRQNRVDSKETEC
FAS TE block: FAS thioesterase domain inhibitors, primary screen, biochemical, fluorescence intensity, uHTS; AID 602261, 2012; Fatty acid synthase (Homo sapiens), P49327; actives 0.67% (n = 360,000); recombinant FAS-TE, OMFH fluorogenic substrate, fluorescence endpoint; inhibition, % at 15 µM;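 active = compounds whose normalised, plate-corrected inhibition of enzyme fluorescence in the single-dose primary screen is 50% or more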;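 note: 0% = DMSO with enzyme and 100% = substrate without enzyme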
HGIII-sPLA2 inh: human group III sPLA2 inhibitors, primary screen, biochemical, QFRET, BODIPY PC-A2 liposome substrate; Group 3 secretory phospholipase A2 (Homo sapiens), Q9NZ20; QFRET BODIPY PC-A2 liposome hydrolysis, fluorescence; inhibition, % at 12.2 µM; actives 0.56% (n = 370,000); AID 743126, 2013;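 active = inhibition above mean plus 3 SD of compounds lying within the high and low control bounds, cut at about 19% in these data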;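 note: 0% = median of test compound wells and 100% = no enzyme DMSO wells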
GRIN3A LBD mod: binders of NR3A ligand-binding domain, primary screen, biophysical, differential scanning fluorimetry, uHTS; Glutamate receptor ionotropic, NMDA 3A (GRIN3A) ligand-binding domain; NR3A LBD differential scanning fluorimetry, Tm shift; 0% = protein alone, 100% = glycine-bound protein; Tm shift relative to glycine control, % at 25 µM; actives 2.5% (n = 340,000); AID 1259313, 2017;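 active = melting temperature shift of at least 10% of the positive control shift, at one fixed dose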
ADAM10 inh: human ADAM10 inhibitors, primary screen, biochemical, QFRET, HTS; recombinant ADAM10, EDANS/DABCYL FRET peptide cleavage, 3 h; inhibition, % at 7 µM; actives 0.62% (n = 370,000); AID 720582, 2013;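 active = inhibition above a per-campaign cutoff equal to the mean of compounds falling between control-based bounds plus 3 SD, cut at about 20% in these data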;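 note: 0% = DMSO wells while the 100% control is not disclosed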
FAS-TE conf: FAS thioesterase domain inhibitors, confirmation, biochemical, fluorescence intensity, single concentration | shares compounds with FAS TE block | inhibition, % at 15 µM | recombinant FAS-TE, OMFH fluorogenic substrate | actives 45% (n = 2,300);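 active = compounds inhibiting the enzyme by at least 50% at 15 µM in any one of the replicates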;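 note: 0% = enzyme with DMSO only and 100% = wells lacking enzyme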
An asterisk follows results filed as active; i = inactive; nt = no result given.

SMILES	ADAM17 inh	FAS TE block	HGIII-sPLA2 inh	GRIN3A LBD mod	ADAM10 inh	FAS-TE conf
Cc1ccc(S(=O)(=O)c2nnn3c2nc(N2CCC(C(N)=O)CC2)c2ccccc23)cc1C	-1	53*	-5	-9	4	61*
CCn1c(C)c(C(C)=O)c(N2CCN(C(c3ccccc3)c3ccccc3)CC2)nc1=S	0	70*	-1	-5	3	61*
COC(=O)c1ccccc1NC(=S)NC(NC(=O)COc1ccccc1)C(Cl)(Cl)Cl (configuration not stated)	4	71*	4	6	-3	37
C(=N\n1c2ccccc2c2ccccc21)/c1ccccc1	0	21	-1	-28	2	nt
OC1c2cc(Br)ccc2N=C2CCCN21 (configuration not stated)	-1	13	7	3	5	nt
COC(=O)N1C(=O)[C@](c2ccccc2)(C2CCCCC2)N1C(=O)OC	3	80*	6	-1	-4	95*
COCCCNC(=O)C[C@H]1C[C@@]2(C(=O)OC)C(=C[C@H](C(C)C)O[C@@H]2C2CC2)N(Cc2ccco2)C1=O	-2	nt	0	nt	2	nt
Cc1cc(/C=N/n2c(COc3ccccc3)nc3ccccc3c2=O)c(O)c([N+](=O)[O-])c1	7	60*	39*	16*	18	9
COC(=O)[C@@H](CC(C)C)CP(=O)(OC)[C@@H](C)NC(=O)OCc1ccccc1 (some centres not stated)	-4	nt	3	nt	-1	nt
O=C(Nc1cccc(C(=O)O)c1)/C(=C/c1cccc([N+](=O)[O-])c1)NC(=O)c1cccc(Br)c1	-3	62*	-11	-15	-5	58*
O=C(Cn1nnc(-c2ccccc2F)n1)Nc1ccc(Cl)cc1	7	nt	-2	nt	-2	nt
COc1cc2c(cc1OC)[C@](C)(c1ccccc1)C[C@@H]2NCC=C(C)C	0	nt	-17	nt	-6	nt
Cc1ccc([N+](=O)[O-])cc1NC(=O)CCSc1ccc(Cl)cc1	7	66*	-24	1	20	62*
Cn1c(COc2ccccc2)nnc1SCC(=O)Nc1ccc(S(=O)(=O)Nc2nccs2)cc1	0	nt	-30	nt	-1	nt
CC(=O)c1ccc(S(=O)(=O)NCC2CCN(C(=O)C(=O)c3cc4ccccc4o3)CC2)cc1	2	nt	-7	nt	3	nt
O=C(Nc1cc(Oc2ccc(Cl)cc2)cc([N+](=O)[O-])c1)c1ccco1	2	56*	2	22*	0	45
O=C(NCC(c1ccco1)N1CCc2ccccc2C1)c1ccc([N+](=O)[O-])cc1 (configuration not stated)	7	60*	-1	-1	-4	11
O=C(Nc1nnc(-c2ccc(F)cc2)o1)c1cccc([N+](=O)[O-])c1	3	56*	-4	-16	4	54*
O=C(COC(=O)c1cc([N+](=O)[O-])ccc1NCCO)NCc1cccs1	-1	73*	15	0	-8	78*
Cc1nnc2n(Cc3ccccc3)c(=O)c3c4c(sc3n12)COC(C(C)C)C4 (configuration not stated)	2	55*	5	-1	8	6
CC(C)(C)OC(=O)NCc1ccc(CNC(=O)c2[nH]cnc2C(=O)NCC(=O)OCc2ccccc2)cc1	5	66*	-22	-10	11	76*
COc1ccc(Cc2nc3c4c(ncn3n2)Oc2ccc3ccccc3c2C4c2ccc(OC)c(OC)c2)cc1 (configuration not stated)	-4	59*	5	-1	-14	19
O=C(C1CCN(S(=O)(=O)c2ccc3[nH]c(=O)oc3c2)CC1)N1CCCC1	1	nt	1	nt	-1	nt
COc1ccc(S(=O)(=O)n2ccc(-c3cnc(-c4ccccc4)s3)n2)cc1	-78	58*	-16	-9	-225	42
Cc1ccc(NC(=O)c2cccs2)cc1NC(=O)c1ccco1	-3	-2	-2	3	2	nt
SMILES	ADAM17 inh	FAS TE block	HGIII-sPLA2 inh	GRIN3A LBD mod	ADAM10 inh	FAS-TE conf
O=C(COc1ccc(/C=N/NS(=O)(=O)c2ccccc2)cc1)NCc1ccccc1	-1	-4	-7	-2	4	nt
COc1ccc(Cn2cc(CN3[C@@H](CC(C)C)COc4ccc(Cl)cc4S3(=O)=O)nn2)cc1	0	nt	2	nt	5	nt
CN(CCO)c1cc(Sc2nc3ccccc3s2)c2nonc2c1[N+](=O)[O-]	3	74*	-13	-7	14	74*
C[C@@H]1[C@@H](c2ccccc2)c2cc3ccccc3nc2-c2nc3ccccc3cc2[C@@H]1C(=O)N1CCCC1	2	nt	0	nt	2	nt
Cc1cccc(C(=O)Nc2ccc(C(=O)N/N=C/c3cccnc3)cc2)c1	-3	-5	5	-8	3	nt
c1ccc(-c2c[nH]c3ccc(OCCN4CCOCC4)c(-c4ccccc4)c23)cc1	-4	nt	-30	nt	-13	nt
Cc1ccc(S(=O)(=O)N2CCN(C(=O)c3cc4c(C)nn(-c5ccccc5)c4s3)CC2)cc1	-2	62*	2	0	3	13
CCC12CN(C(=O)c3ccc([N+](=O)[O-])cc3)CC(CC)(CN(C(=O)c3ccc([N+](=O)[O-])cc3)C1)C2=O	-1	58*	-4	-1	-2	38
COCCCNC(=O)C[C@H]1C[C@H](C(=O)N2CCOCC2)[C@@]2(CCC3CCCC3)c3[nH]c4ccc(Cl)cc4c3CCN2C1=O	1	86*	0	3	0	34
Cc1cc(Oc2cccnc2)ccc1NC(=O)Cc1c[nH]c2ccccc12	-6	nt	-29	nt	-7	nt

Screens (PubChem BioAssay)
